Source: PubChem
G9a inh: G9a (human) methyltransferase inhibition; Q96KQ7; G9a H3K9 monomethylation, AlphaScreen, 2 h; Potency, µM (titrated, usually from 102 µM), for the others: at the highest dose activity, negative = inhibition, usual class: inhibitors; 8.8% of 350,000 active; note: % is set by controls: 0 for no effect and ±100 for the full control effect; nearly all actives have a fitted effect of over 75% in size
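Quantitative HTS format: methyltransferase activity on a biotin-tagged H3K9 peptide is measured by AlphaScreen, using a rabbit anti-monomethyl-H3K9 antibody with streptavidin donor and anti-IgG acceptor beads. Final levels are 20 nM enzyme, 500 nM peptide, 20 uM SAM; 2 h RT.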
BAZ2B block: blocks human BAZ2B; 4.4% of 360,000 active; Potency, µM (doses to about 114 µM), without a hit: top-dose activity change, negative = inhibition, usual class: inhibitors; AlphaScreen BAZ2B-H3K14Ac peptide displacement; Q9UIF8; note: % is set by controls: 0 for no effect and ±100 for the full control effect; nearly all actives have a fitted effect of over 60% in size
Target sequence (Q9UIF8 whole entry, looked up): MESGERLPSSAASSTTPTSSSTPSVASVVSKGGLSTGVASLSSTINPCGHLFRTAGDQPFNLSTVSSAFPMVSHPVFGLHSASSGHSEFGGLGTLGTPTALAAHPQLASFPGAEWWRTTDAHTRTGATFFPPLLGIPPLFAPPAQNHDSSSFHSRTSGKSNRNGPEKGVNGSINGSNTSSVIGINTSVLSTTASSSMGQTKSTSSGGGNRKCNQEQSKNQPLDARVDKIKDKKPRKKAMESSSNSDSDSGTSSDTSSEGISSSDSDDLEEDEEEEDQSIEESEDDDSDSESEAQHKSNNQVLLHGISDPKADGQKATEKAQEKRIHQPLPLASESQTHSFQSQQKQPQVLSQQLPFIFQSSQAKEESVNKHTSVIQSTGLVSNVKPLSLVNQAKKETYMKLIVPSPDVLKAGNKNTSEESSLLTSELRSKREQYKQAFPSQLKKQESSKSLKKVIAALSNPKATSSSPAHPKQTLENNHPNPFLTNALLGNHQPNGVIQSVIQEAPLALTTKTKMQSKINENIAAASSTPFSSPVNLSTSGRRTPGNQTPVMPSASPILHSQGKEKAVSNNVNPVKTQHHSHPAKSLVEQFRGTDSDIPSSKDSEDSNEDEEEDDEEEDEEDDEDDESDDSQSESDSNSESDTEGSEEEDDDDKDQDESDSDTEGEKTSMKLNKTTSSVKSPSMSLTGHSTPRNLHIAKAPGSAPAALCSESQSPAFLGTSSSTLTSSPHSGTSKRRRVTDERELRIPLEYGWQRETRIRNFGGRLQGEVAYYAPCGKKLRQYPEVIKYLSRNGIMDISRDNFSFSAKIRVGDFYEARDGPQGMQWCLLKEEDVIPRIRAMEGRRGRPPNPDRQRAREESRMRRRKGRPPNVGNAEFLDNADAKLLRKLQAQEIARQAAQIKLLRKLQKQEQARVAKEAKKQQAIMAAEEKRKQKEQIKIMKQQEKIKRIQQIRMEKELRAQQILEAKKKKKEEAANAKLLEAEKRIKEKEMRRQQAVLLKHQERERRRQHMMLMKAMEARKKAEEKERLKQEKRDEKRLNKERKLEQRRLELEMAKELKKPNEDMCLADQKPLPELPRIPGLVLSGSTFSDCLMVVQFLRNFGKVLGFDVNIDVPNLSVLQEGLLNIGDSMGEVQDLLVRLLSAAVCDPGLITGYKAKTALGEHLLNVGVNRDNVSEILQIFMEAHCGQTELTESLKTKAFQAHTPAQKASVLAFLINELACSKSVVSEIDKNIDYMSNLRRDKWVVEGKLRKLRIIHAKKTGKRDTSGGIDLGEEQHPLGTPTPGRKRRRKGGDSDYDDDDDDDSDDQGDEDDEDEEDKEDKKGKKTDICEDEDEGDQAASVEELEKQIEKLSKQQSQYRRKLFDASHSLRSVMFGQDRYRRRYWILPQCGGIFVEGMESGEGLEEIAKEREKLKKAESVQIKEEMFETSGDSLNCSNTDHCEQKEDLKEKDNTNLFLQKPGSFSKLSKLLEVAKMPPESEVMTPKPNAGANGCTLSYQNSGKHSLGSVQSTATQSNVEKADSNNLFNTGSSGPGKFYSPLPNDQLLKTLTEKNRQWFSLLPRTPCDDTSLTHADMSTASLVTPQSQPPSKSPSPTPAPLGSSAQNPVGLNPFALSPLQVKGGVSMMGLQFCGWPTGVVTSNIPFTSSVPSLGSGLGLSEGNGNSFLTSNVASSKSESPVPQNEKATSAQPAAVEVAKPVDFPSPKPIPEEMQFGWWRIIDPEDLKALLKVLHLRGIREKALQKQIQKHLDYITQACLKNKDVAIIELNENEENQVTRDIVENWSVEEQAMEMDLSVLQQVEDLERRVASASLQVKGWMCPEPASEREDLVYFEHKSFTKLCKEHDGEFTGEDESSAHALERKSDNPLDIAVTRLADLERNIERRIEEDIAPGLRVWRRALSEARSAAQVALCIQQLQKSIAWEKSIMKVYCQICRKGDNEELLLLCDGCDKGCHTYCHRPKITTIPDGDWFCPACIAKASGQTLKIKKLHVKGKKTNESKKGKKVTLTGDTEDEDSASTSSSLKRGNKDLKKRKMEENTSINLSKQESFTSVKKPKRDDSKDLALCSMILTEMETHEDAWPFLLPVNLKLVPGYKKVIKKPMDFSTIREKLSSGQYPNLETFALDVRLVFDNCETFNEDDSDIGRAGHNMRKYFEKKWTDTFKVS
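AlphaScreen displacement of biotin-H3(5-23)K14Ac peptide (50 nM final) from BAZ2B (50 nM final) in PBS pH 7.4, 0.01% Tween-20; complex preformed 30 min RT, then compounds (top 110 uM) 30 min RT, beads 20 min dark.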
HP1b binding inh: inhibitors of HP1-beta chromodomain binding to methylated histone tails; 0.56% of 390,000 active; AlphaScreen HP1-beta / biotin-H3K9me3 peptide binding; Potency, µM (series often up to 114 µM), for the others: top-dose activity change, negative = inhibition, hits mostly inhibitors; note: nearly all actives have a fitted effect of over 70% in size
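Compound inhibition of the preformed complex between 50 nM HP1-beta and 50 nM biotinylated H3K9me3 peptide was read by AlphaScreen. Buffer was PBS pH 7.4 with 0.01% Tween-20. Incubations ran 30 min at room temperature, with 10 ug/mL donor/acceptor beads.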
Sfp PPTase inh: inhibitors of Bacillus subtilis Sfp phosphopantetheinyl transferase. 3.5% of 310,000 active. Biochemical Sfp PPTase activity, qHTS. Q9F4F7. Potency, µM, for inactives: largest response in the series, negative = inhibition, hits mostly inhibitors. AID 1490;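 note: the enzyme is Sfp with the accession as filed and its product quenches rhodamine fluorescence; 0% = enzyme reaction without inhibitor and -100% = no enzyme wells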
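Sfp 15 nM + cpd, 15 min RT; start w/ rhodamine-CoA 5 uM, BHQ-2-YbbR 12.5 uM (final); 50 mM Hepes pH 7.6, 10 mM MgCl2, 0.01% NP-40, 0.01% BSA; read 525/598 nm at 0 and 30 min.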
L3MBTL1 block: inhibitors of human L3MBTL1; Q9Y468; AlphaScreen L3MBTL1–H3K9me1 peptide binding; Potency, µM (titrated, usually from 57.1 µM), inactives show at the highest dose activity, negative = inhibition, actives largely listed as inhibitors; 0.66% of 230,000 active; AID 485360; note: % is set by controls: 0 for no effect and ±100 for the full control effect; nearly all actives have a fitted effect of over 60% in size
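First, the protein-peptide complex forms for 30 min at room temperature (L3MBTL1 50 nM, biotinylated H3K9me1 peptide 75 nM). Next, compounds are pin-transferred and incubated 30 min. Finally, AlphaScreen beads are added and read after 30 min.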
JMJD2A Tudor: inhibitors of human JMJD2A Tudor domain; AlphaScreen JMJD2A-Tudor / H3K4me3 peptide binding; AID 504339; Potency, µM (top dose mostly 114 µM), for the others: at the highest dose activity change, negative = inhibition, hits mostly inhibitors; 4.4% of 390,000 active; note: % is set by controls: 0 for no effect and ±100 for the full control effect; nearly all actives have a fitted effect of over 50% in size
An asterisk follows results filed as active; ? = inconclusive; / = no result shown; [ ] = dose if it differs, or a comment. Most compounds without a hit are left out; they make up all but 12% or so of the library. Calls come from the whole dose curve; as a rule, active = well fitted curve in the direction sought with a large enough effect; inconclusive = small, poorly fitted or top-dose-only effect, or another doubt; inactive = no such curve, though single readings can be large; an effect the other way counts as inactive or inconclusive. Potency is the fitted concentration of half-maximal effect.

SMILES	G9a inh	BAZ2B block	HP1b binding inh	Sfp PPTase inh	L3MBTL1 block	JMJD2A Tudor
Cc1ccc(S(=O)(=O)N[C@H]2COC(=O)C/C=C\[C@H](C)[C@@H](NS(=O)(=O)c3ccc(C)cc3)COC(=O)C/C=C\[C@@H]2C)cc1	/	/	/	10.5%	/	/
CCOC(=O)C1CCCN(S(=O)(=O)CCNC(=O)c2cccc(OC)c2)C1 (stereo not drawn)	11.2µM*	-6.7%	34.5%	/	-4.3%	-31.8%
O=C1C2C3C=CC(C3)C2C(=O)N1Cc1ccccc1 (stereo not drawn)	-21.4%[12.7 µM]	-3.7%	28.3%	16.6%	5.1%	5.8%
Cc1c(N/N=C(\C#N)C(=O)c2ccc(Cl)cc2)c(=O)n(-c2ccccc2)n1C	?	25.1µM*	-2.7%	6.7%	?	79.4µM*
CCOC(=O)c1c(NC(=O)c2ccc(C)cc2)sc2c1CC(C)(C)OC2	15.8%[12.7 µM]	59.1%	25.6%	25.1µM*	/	51.3%
Cc1ccc(-c2cn(-c3ccc(Cl)cc3)c(S(=O)(=O)CC(=O)Nc3ccccc3)n2)cc1	?	-29.7%	5.2%	/	/	?
O=C1CCC/C(=N\NC(=O)c2ccc(NS(=O)(=O)c3ccc(Br)cc3)cc2)C1	79.4µM*	-5.9%	37.3%	?	-2.0%	-3.4%
COc1ccc(/C=C(\C#N)C(=O)NCc2ccccc2)cc1O	23.6%	-8.5%	9.9%	13.3%	/	-21.8%
COc1ccccc1/C=C1\SC(=S)N(CCC(=O)NNC(=O)c2ccccc2O)C1=O	/	-12.0%	5.7%	?	/	-22.1%
O=c1cc[nH]c2c(C(F)(F)F)cccc12	-6.2%[59 µM]	-5.1%	34.6%	11.7%	1.3%	-9.6%
Cc1cccc(OCCCCn2c(C3CC(=O)N(c4ccccc4Cl)C3)nc3ccccc32)c1 (stereo not drawn)	12.6µM*	50.1µM*	2.7%	/	/	-34.9%
Cc1ccc(-n2nc(C(=O)Nc3ccc(F)cc3Cl)c(=O)n(C)c2=O)cc1	-16.3%[59 µM]	0.3%	23.8%[57 µM]	/	/	-0.3%
CCOc1ccc(NC(=O)c2c(NCc3ccc(C)o3)sc3c2CCCCC3)cc1	5.62µM*	-22.0%	8.2%	/	/	?
C=CCn1c(SCC(=O)Nc2sccc2C(N)=O)nc2ccc(Cl)cc2c1=O	?	-6.5%	29.6%	44.7µM*	-9.7%	-20.2%
CC1=CC2=NC(=O)/C(=C\c3cccn3CCOc3cccc(C)c3)C(=N)N2O1	2.6%[59 µM]	-38.3%	-23.3%	?	-2.7%	?
COc1ccc(NC(=O)C/C(C)=N/NC(=O)C(=O)Nc2cccc(Cl)c2C)c(OC)c1	56.2µM*	26.9%	33.9%	14.6%	/	-15.6%
COc1ccccc1NC(=O)C(C)OC(=O)C(C)SCC(=O)Nc1ccc(C)cc1 (stereo not drawn)	35.5µM*	11.0%	24.7%	/	2.2%	-9.7%
CSc1cccc(NC(=O)N2CCN(S(=O)(=O)c3ccc4c(ccn4C)c3)CC2)c1	1.2%[59 µM]	-10.4%	6.6%[57 µM]	/	/	-29.7%
COC(=O)CCCCCn1c(-c2ccccc2)cn2c3c(=O)n(C)c(=O)n(C)c3nc12	25.6%[59 µM]	-26.5%	35.1%	/	/	-16.4%
O=C1CNC(=O)N1c1ccc(Cl)cc1	-4.2%	1.4%	49.0%	15.1%	/	-15.9%
COc1cc(/C=C2/SC(=S)N(Cc3ccccc3)C2=O)ccc1OS(C)(=O)=O	12.6µM*	?	-26.4%	4.0%	/	?
Cc1ccc(N2CCN(C(=O)N3CCOCC3)CC2)cc1C	?	-3.6%	29.2%	-10.6%	3.8%	-12.6%
COc1cc(C(=O)Nc2nnc(SC)s2)c([N+](=O)[O-])cc1OC	31.6µM*	-20.0%	27.5%	-8.1%	-8.2%	-14.3%
COc1ccc(OCc2ccc(-c3nc(C#N)c(NCc4cccnc4)o3)o2)cc1	12.6µM*	17.8µM*	-13.7%	/	/	31.6µM*
Cc1ccc2nc(SCC(=O)NCc3ccc(F)cc3)[nH]c2c1	-41.4%	-2.5%	69.8%	10.0%	/	3.6%
SMILES	G9a inh	BAZ2B block	HP1b binding inh	Sfp PPTase inh	L3MBTL1 block	JMJD2A Tudor
CCOC(=O)N1CCN(S(=O)(=O)c2ccc(C(=O)N(CCN(C)C)c3nc4ccc(CC)cc4s3)cc2)CC1	50.1µM*	?	-1.0%	2.4%	/	?
O=C(c1ccccc1)N1CCN(C2C3CC4CC(C3)CC2C4)CC1 (stereo not drawn)	2.9%	12.5%	21.8%	-6.2%	/	-7.3%
O=C(Oc1ccc2c(=O)c(Oc3ccc4ccccc4c3)coc2c1)c1cncc(Br)c1	-12.5%[59 µM]	8.6%	29.3%	-2.4%	2.5%	-8.5%
NS(=O)(=O)c1ccc(NC(=S)NCc2ccc3c(c2)OCO3)cc1	/	?	2.6%	20µM*	-7.5%	-12.4%
O=C(CSc1nc2ccc(Cl)cc2[nH]1)Nc1ccc2[nH]c(=O)[nH]c2c1	5.62µM*	3.3%	14.7%	/	-3.1%	?
O=C1CN(C(=O)CNCc2ccc(Cl)cc2)c2ccccc2N1	25.1µM*	70.8µM*	?	?	-4.0%	10µM*
Cc1nc(Cl)cc(CS(=O)(=O)c2ccc(Cl)cc2)n1	?	79.4µM*	11.3%	-1.3%	11.8%	-10.7%
CCOC(=O)c1ccc(S(=O)(=O)Nc2cc(C(C)(C)C)no2)cc1	?	-3.8%	16.1%	79.4µM*	-4.7%[11.4 µM]	-9.0%
CCOC(=O)N1CCN(Cc2nc3cc(NC(C)=O)ccc3n2C(C)C)CC1	-48.1%[59 µM]	?	33.9%	/	/	50.1µM*
N#CC1=C(N)N(c2ccc(F)cc2)C2=C(C1c1ccc(O)cc1)S(=O)(=O)CC2 (stereo not drawn)	3.98µM*	35.5µM*	39.8µM*	-91.9%	/	31.6µM*
O=C(CCSCc1cnn(-c2ccccc2)c1-n1cccc1)NCc1ccccc1F	?	-2.5%	32.9%	/	/	-2.6%
Cc1onc(-c2ccccc2)c1C(=O)O/N=C(\N)c1ccc([N+](=O)[O-])o1	44.7µM*	-38.5%	14.9%	19.7%	-11.9%	-31.6%
CCc1ccc(N2CCn3c2nc2c3c(=O)n(C/C=C/c3ccccc3)c(=O)n2C)cc1	2.4%[59 µM]	0.0%	8.9%	/	/	-13.5%
COc1ccc(-c2nc3ccc(NS(=O)(=O)c4ccc(Cl)cc4)cc3o2)cc1	-33.1%[59 µM]	-27.3%	2.4%	/	/	-33.1%
CCOc1ccc(CCNC(=O)c2cc3c(=O)n(CC)c4ccccc4c3s2)cc1OCC	-4.3%[59 µM]	-13.5%	20.1%	/	/	-5.1%
CCOC(=O)c1c(C)nc(C)c(C(=O)OCC)c1-c1ccc(O)c(OC)c1	8.91µM*	7.7%	?	31.6µM*	/	-22.3%
O=C(NCc1ccc(Cl)cc1)C(=O)NCC(c1ccco1)S(=O)(=O)c1cccs1 (stereo not drawn)	3.4%[59 µM]	2.1%	26.6%	/	/	-2.9%
O=S(=O)(Nc1ccccc1)c1ccc(NS(=O)(=O)c2c(F)cccc2F)cc1	50.1µM*	-4.0%	21.2%	8.1%	/	-13.7%
COc1ccccc1N1CCN(Cc2cc3c(cc2Br)OCCO3)CC1	?	?	-11.6%	-4.3%	/	?
